What all share (details): mRNA level, 48 h; actives raise or lower the signal
Read-out in assay [1]: solute carrier (SLCO1B1), SLCO1B1 (gene 10599)
Nature of the assay: LTEA_HepaRG_SLCO1B1: Life Technologies and Expression Analysis (LTEA) Assay for solute carrier (SLCO1B1) using HepaRG (AID 2283530). The gist of the method:
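SLCO1B1 transcript levels were quantified by TaqMan qRT-PCR using three housekeeping genes for normalization. This followed 48 h chemical exposure (100 uM top, half-log, 8 points, 0.5% DMSO) of HepaRG liver cells, with gain or loss fitted relative to DMSO.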

Read-out in assay [2]: sulfotransferase 2A1 (SULT2A1), SULT2A1 (gene 6822)
Kind of assay: LTEA_HepaRG_SULT2A1: Life Technologies and Expression Analysis (LTEA) Assay for sulfotransferase 2A1 (SULT2A1) using HepaRG (AID 2283531). The method, boiled down:
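Expression change of SULT2A1, by qRT-PCR with three housekeeping-gene normalization, was scored bidirectionally versus DMSO. Cells: differentiated HepaRG, dosed in duplicate for 48 h across 8 points, highest 100 µM, half-log dilution, 0.5% DMSO.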

Read-out in assay [3]: Transforming Growth Factor (TGFA), TGFA (gene 7039)
Kind of assay: LTEA_HepaRG_TGFA: Life Technologies and Expression Analysis (LTEA) Assay for Transforming Growth Factor (TGFA) using HepaRG (AID 2283532). The method, boiled down:
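HepaRG (human liver line), 48 h exposure, 8 conc. half-log down from 100 uM, 0.5% DMSO vehicle, duplicates; serum-free induction medium. TGFA mRNA by TaqMan qRT-PCR, ACTB/GAPDH/POLR2A normalization; gain/loss fit vs DMSO.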

Read-out in assay [4]: Transforming Growth Factor (TGFB1), TGFB1 (gene 7040)
Nature of the assay: LTEA_HepaRG_TGFB1: Life Technologies and Expression Analysis (LTEA) Assay for Transforming Growth Factor (TGFB1) Transporter using HepaRG (AID 2283533). The method, boiled down:
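TGFB1 transcript measured by qRT-PCR with normalisation to three housekeeping genes (ACTB, GAPDH, POLR2A); human HepaRG line treated in duplicate for 48 hr with an 8-point series topping at 100 uM, 0.5% DMSO vehicle, bidirectionally fitted.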

Read-out in the next assay: TIMP1, TIMP1 (gene 7076)
Kind of assay: LTEA_HepaRG_TIMP1: Life Technologies and Expression Analysis (LTEA) Assay for TIMP1 using HepaRG (AID 2283534).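 Also: TaqMan qRT-PCR signal normalized to ACTB GAPDH and POLR2A housekeeping genes.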 The method, boiled down: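 Bidirectional change in TIMP1 transcript versus 0.5% DMSO, measured by TaqMan qRT-PCR with three housekeeping genes for normalization. HepaRG human liver cells dosed 48 h in duplicate, top concentration 100 uM with half-log dilutions.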

Read-out in assay [5]: Tumor necrosis factor receptor 1 (TNFRSF1A), TNFRSF1A (gene 7132)
Nature of the assay: LTEA_HepaRG_TNFRSF1A: Life Technologies and Expression Analysis (LTEA) Assay for Tumor necrosis factor receptor 1 (TNFRSF1A) using HepaRG (AID 2283535). The gist of the method: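 mRNA measured by qRT-PCR (TaqMan, Fluidigm arrays) against ACTB/GAPDH/POLR2A housekeepers after 48 h chemical exposure of HepaRG cells. Top concentration 100 uM, half-log 8-point series, duplicates; vehicle 0.5% DMSO, both fit directions.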

Read-out in assay [6]: Thyroid Hormone Responsive (THRSP), THRSP (gene 7069)
Kind of assay: LTEA_HepaRG_THRSP: Life Technologies and Expression Analysis (LTEA) Assay for Thyroid Hormone Responsive (THRSP) using HepaRG (AID 2283536). The method, boiled down: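 mRNA induction or loss relative to 0.5% DMSO vehicle was fitted bidirectionally across an eight-point curve whose highest exposure was 100 uM. Human HepaRG liver cells received chemicals in duplicate over 48 h before RNA extraction.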

Read-out in assay [7]: UDP glucuronosyltransferase (UGT1A1), UGT1A1 (gene 54658)
Kind of assay: LTEA_HepaRG_UGT1A1: Life Technologies and Expression Analysis (LTEA) Assay for UDP glucuronosyltransferase (UGT1A1) using HepaRG (AID 2283538). The gist of the method: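 Readout is UGT1A1 transcript level by qRT-PCR, normalized to three housekeeping genes, after 48 h chemical treatment of HepaRG cells. Concentrations ran from 100 uM down in half-log steps with 0.5% DMSO, and gain or loss relative to DMSO was fitted.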

Read-out in assay [8]: UDP glucuronosyltransferase (UGT1A6), UGT1A6 (gene 54578)
Kind of assay: LTEA_HepaRG_UGT1A6: Life Technologies and Expression Analysis (LTEA) Assay for UDP glucuronosyltransferase (UGT1A6) using HepaRG (AID 2283539). The gist of the method: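 Expression was quantified by TaqMan qRT-PCR on Fluidigm arrays with ACTB/GAPDH/POLR2A normalization and bidirectional fitting against 0.5% DMSO. HepaRG cells (~100,000/well) were treated in duplicate for 48 h at eight half-log concentrations up to 100 uM in serum-free induction medium.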

Read-out in assay [9]: Cellular tumor antigen p53 (Homo sapiens) (UniProt P04637)
Nature of the assay: LTEA_HepaRG_TP53: Life Technologies and Expression Analysis (LTEA) Assay for Tumor Protein P53 (TP53) using HepaRG (AID 2283537). The gist of the method: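 TP53 transcript measured by qRT-PCR, normalized to three housekeeping genes, after 48 h treatment of human HepaRG cultures with chemicals from 100 uM downward in half-log steps (0.5% DMSO vehicle, serum-free induction medium). Up- or down-regulation fitted against DMSO.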

Our source for the outcome and AC50 values is PubChem BioAssay (EPA / NIEHS).

Calls of active or inactive are those of the source. The calls were made as follows: active = hit-call score of the fitted dose curve at least 0.9, where 1 is the maximum; inactive = score below 0.9.

Sequence of Cellular tumor antigen p53 (Homo sapiens) (P04637 whole entry, looked up): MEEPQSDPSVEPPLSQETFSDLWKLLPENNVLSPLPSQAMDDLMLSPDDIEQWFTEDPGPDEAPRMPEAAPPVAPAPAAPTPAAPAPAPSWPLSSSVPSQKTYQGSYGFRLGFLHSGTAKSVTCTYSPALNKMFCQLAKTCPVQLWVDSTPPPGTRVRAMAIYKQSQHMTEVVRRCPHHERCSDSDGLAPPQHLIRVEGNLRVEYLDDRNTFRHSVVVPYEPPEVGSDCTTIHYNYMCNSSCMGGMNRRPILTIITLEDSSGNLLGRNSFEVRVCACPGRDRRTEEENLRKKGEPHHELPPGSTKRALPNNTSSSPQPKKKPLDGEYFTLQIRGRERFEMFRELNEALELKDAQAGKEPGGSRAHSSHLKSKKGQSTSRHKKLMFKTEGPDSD

For the compound `CC(C)N1C(=O)c2ccccc2NS1(=O)=O`, the outcome in assay [1] was “inactive”; in assay [2], “inactive”; in assay [3], “inactive”; in assay [4], “inactive”; with TIMP1, TIMP1 (gene 7076) it was “inactive”; in [5], “inactive”. Also, the result in assay [6], in assay [7] and in assay [8] was inactive.
As to `CCOP(=S)(OCC)Oc1nc(Cl)n(C(C)C)n1`, the outcome in [1] is “inactive”; in assay [2] it was “inactive”; in assay [3], “inactive”; in assay [4], “inactive”; with TIMP1, TIMP1 (gene 7076) it was “inactive”; in assay [5] it was “inactive”. In addition, the call in assay [8] was inactive. The AC50 in [6] was 26.1 µM (active); in assay [7], 12.5 µM (active).
As to `CC(C)Nc1nc(Cl)nc(NC(C)C)n1`, the outcome is “inactive” in assay [2]; “inactive” in [3]; “inactive” in assay [4]; “inactive” in the assay with TIMP1, TIMP1 (gene 7076); “inactive” in assay [5]; “inactive” in assay [6]. The compound was classed as inactive in assay [9] and in assay [8]. The AC50 in [7] was 8.13 µM (active).
Consider `COCC(=O)N(c1c(C)cccc1C)C(C)C(=O)OC` (centres undefined), for which the outcome in assay [1] was “inactive”; in assay [2], “inactive”; in assay [3], “inactive”; in [4], “inactive”; in the assay with TIMP1, TIMP1 (gene 7076) it was “inactive”; in assay [5], “inactive”. The result in assay [6], in assay [7] and in assay [8] was inactive.
With `CC1(C)CCC(=Cc2ccc(Cl)cc2)C1(O)Cn1cncn1` (centres undefined), the outcome in assay [1] is “inactive”; in assay [2] it was “inactive”; in assay [3], “inactive”; in assay [4], “inactive”; in the assay with TIMP1, TIMP1 (gene 7076) it was “inactive”; in assay [5], “inactive”. The outcome in assay [8] was inactive. In addition, the figures for the AC50 in assay [6] and in [7] were 24.1 µM (active) and 5.72 µM (active), respectively.
Regarding `C=C(C)CN(CC)c1c([N+](=O)[O-])cc(C(F)(F)F)cc1[N+](=O)[O-]`, the outcome in assay [1] was “inactive”; in assay [2], “inactive”; in assay [3], “inactive”; in assay [4] it was “inactive”; with TIMP1, TIMP1 (gene 7076), “inactive”; in [5], “inactive”. The call in assay [6] and in [8] was inactive. In addition, in [7], the AC50 is 50 µM (active).
Consider `CNC(=O)N(C)c1nnc(C(C)(C)C)s1`, for which the outcome in assay [1] was “inactive”; in [2], “inactive”; in [3], “inactive”; in [4], “inactive”; in the assay with TIMP1, TIMP1 (gene 7076), “inactive”; in [5], “inactive”. The compound was called inactive in assay [6], in assay [7] and in [8].
Turning to `COC(=O)NC(=S)Nc1ccccc1NC(=S)NC(=O)OC`, the outcome in assay [1] was “inactive”; in assay [2], “inactive”; in [3], “inactive”; in assay [4], “inactive”; in the assay with TIMP1, TIMP1 (gene 7076), “inactive”; in assay [5], “inactive”. Moreover, the outcome in [6] and in assay [8] was inactive. Moreover, in assay [7], the half-maximal activity concentration (AC50) was 14.3 µM (active).
As for `O=c1n(Cl)c(=O)n(Cl)c(=O)n1Cl`, the outcome in [1] is “inactive”; in assay [2], “inactive”; in assay [3] it was “inactive”; in assay [4] it was “inactive”; with TIMP1, TIMP1 (gene 7076), “inactive”; in assay [5], “inactive”. Moreover, the call in assay [6], in [7] and in assay [8] was inactive.
On to `COC(=O)c1c(C(F)F)nc(C(F)(F)F)c(C2=NCCS2)c1CC(C)C`, for which the outcome is “inactive” in assay [1]; “inactive” in assay [2]; “inactive” in assay [3]; “inactive” in [4]; “inactive” with TIMP1, TIMP1 (gene 7076); “inactive” in assay [5]. In addition, the compound was classed as inactive in [6] and in assay [8]. The AC50 in [7] was 5.73 µM (active).
Turning to `CCNC(=O)NC(=O)C(C#N)=NOC`, the outcome in [1] was “inactive”; in assay [2], “inactive”; in assay [3], “inactive”; in [4], “inactive”; in the assay with TIMP1, TIMP1 (gene 7076), “inactive”; in assay [6] it was “inactive”. Besides, the compound was called inactive in [7]. The results for the AC50 in [5] and in assay [8] were 0.27 µM (active) and 0.306 µM (active), respectively.
`CCSC(=O)N1CCCCCC1`: the outcome in assay [1] was “inactive”; in assay [2], “inactive”; in assay [3] it was “inactive”; in [4], “inactive”; with TIMP1, TIMP1 (gene 7076), “inactive”; in assay [5], “inactive”. In addition, the call in [6], in assay [7] and in assay [8] was inactive.
As to `CC(C)(C)C(=O)C(Oc1ccc(Cl)cc1)n1cncn1` (centres undefined), the outcome is “inactive” in assay [1]; “inactive” in assay [3]; “inactive” in assay [4]; “inactive” with TIMP1, TIMP1 (gene 7076); “inactive” in assay [5]; “inactive” in assay [8]. Further, the AC50 was 33 µM (active) in [6] and 6.35 µM (active) in [7].
Consider `COCC(C)N(C(=O)CCl)c1c(C)csc1C` (centres undefined), for which the outcome is “inactive” in assay [1]; “inactive” in assay [2]; “inactive” in assay [3]; “inactive” in [4]; “inactive” with TIMP1, TIMP1 (gene 7076); “inactive” in [5]. The result in [6] and in assay [8] was inactive. The AC50 in assay [7] was 22.2 µM (active).
In the case of `N#Cc1c[nH]cc1-c1cccc2c1OC(F)(F)O2`, the AC50 in assay [1] was 50 µM (active); in assay [2], 50 µM (active); in assay [6], 18 µM (active); in assay [7] it was 34.3 µM (active). Moreover, the outcome in assay [3] was “inactive”; in the assay with TIMP1, TIMP1 (gene 7076), “inactive”; in [5], “inactive”; in assay [8] it was “inactive”.
For `CCOc1cc(C(C)(C)C)ccc1C1COC(c2c(F)cccc2F)=N1` (centres undefined), the outcome in assay [1] is “inactive”; in [3], “inactive”; in [4] it was “inactive”; in the assay with TIMP1, TIMP1 (gene 7076), “inactive”; in [5] it was “inactive”; in assay [6], “inactive”. For the same compound, the result in assay [8] was inactive. The AC50 in assay [2] was 8.25 µM (active); in assay [7], 8.48 µM (active).
On to `Nc1c(Cl)c(Cl)nc(C(=O)O)c1Cl`, for which the outcome in assay [1] was “inactive”; in assay [2] it was “inactive”; in [3] it was “inactive”; in assay [4], “inactive”; with TIMP1, TIMP1 (gene 7076) it was “inactive”; in assay [5], “inactive”. The compound was classed as inactive in [6], in assay [7] and in assay [8].
Consider `N#Cc1c(Cl)cccc1Cl`, for which the outcome in assay [1] was “inactive”; in assay [2] it was “inactive”; in assay [3], “inactive”; in assay [4], “inactive”; with TIMP1, TIMP1 (gene 7076), “inactive”; in assay [5], “inactive”. In addition, the compound was classed as inactive in assay [6], in assay [7] and in assay [8].
With `CNC(=O)Oc1cccc2ccccc12`, the outcome in assay [1] was “inactive”; in [2], “inactive”; in [3], “inactive”; in assay [4] it was “inactive”; with TIMP1, TIMP1 (gene 7076) it was “inactive”; in [5], “inactive”. The compound was called inactive in [6] and in assay [8]. Besides, the AC50 in assay [7] is 50 µM (active).

Usually AC50 stands for the concentration giving half of the maximal activity seen.
